Screening results as filed in PubChem BioAssay.
Nrf2 inh: inhibitors of Nrf2 signaling; A549 ARE-Fluc reporter, luciferase luminescence, 18-24 h; Potency, µM (highest dose often 46 µM), most hits filed as inhibitors; hit rate 2.1% among 360,000; AID 504444; note: nearly all actives have a fitted effect of over 60% in size
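Concentration-response testing used A549 ARE_Fluc cells at 5000 cells/well. Following an 18-24 h compound incubation, viability was read by fluorescence (Ex 405/Em 525) and luciferase output by luminescence.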
AT treatment: potential ataxia-telangiectasia treatment | F2112 A-T fibroblasts, KAP-1 phosphorylation AlphaLISA; neocarzinostatin DNA damage 30 min before lysis | Potency, µM (titrated, usually from 57.5 µM), most hits filed as activators | hit rate 0.19% among 320,000 | AID 485349; note: nearly all actives have a fitted effect of over 45% in size
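ATM-like activity read as KAP-1 phosphorylation via AlphaLISA donor/acceptor antibody pairs after lysis and 6 hr at 25C. Cells were ATM-null patient fibroblasts (F2112, hTERT), dosed 60 min, then exposed to the DSB inducer NCS for 30 min.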
TCR activator: activates T cell receptor signaling; primary human leukocytes, anti-CD3, IL-2 HTRF, 48 h; Potency, µM (series often up to 9.22 µM), actives largely listed as activators; 330,000 tested, under 10 active; AID 504894
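Primary human leukocytes incubated 48 hr with anti-CD3 beads plus compound, without co-stimulation. Secreted IL-2 measured by HTRF (europium cryptate/d2 anti-IL-2 pair, 320 nm excitation, 665 nm emission).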
A549 tox-1: A549 cytotoxicity, counter-screen for Nrf2 inhibitors; A549 ARE-Fluc cells, CellTiter-Fluor viability, 18-24 h; Potency, µM (doses to about 46 µM), usual class: inhibitors; hit rate 0.16% among 390,000
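Cytotoxicity counterscreen: CellTiter-Fluor fluorescence was measured in A549 ARE_Fluc cells after 18-24 h of compound exposure in a concentration series. The subsequent BugLite luminescent read reports ARE-luciferase activity.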
CCT chaperon mod: modulators of cytosolic chaperonin (CCT/TRiC) activity | purified chaperonin ATPase assay, HTRF ADP detection, 30 min | activity change, % (concentration not given with the values), hits read low | hit rate 0.3% among 360,000; in the data active = activity change below about -30%
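We incubate TRiC, 40 or 20 nM final, with library compounds at 76 uM and 10 uM ATP for 30 min at 37 °C. ADP formed is detected with Transcreener HTRF reagents after 30 min at room temperature.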
Nrf2 ARE act: Nrf2 pathway activation; AREc32 ARE-luciferase reporter (MCF7-derived line), luminescence, 24 h; Potency, µM (top dose mostly 46.1 µM), usual class: activators; hit rate 0.31% among 410,000; AID 624171; note: nearly all actives have a fitted effect of over 65% in size
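AREc32 cells carrying an ARE-driven firefly luciferase, 1000 cells/well in OPTI-MEM with 5% FBS, dosed after overnight attachment and incubated 24 hr at 37 deg C. Steady-Glo luminescence read after 30 min at RT.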
FLuc enzyme inh: firefly luciferase inhibition, Nrf2 hit validation; shares compounds with Nrf2 inh; purified firefly luciferase, luminescence inhibition; hit rate 4% among 1,400; Potency, µM (highest dose often 57.5 µM), actives largely listed as inhibitors; note: nearly all actives have a fitted effect of over 65% in size
Target sequence (P08659 whole entry, looked up): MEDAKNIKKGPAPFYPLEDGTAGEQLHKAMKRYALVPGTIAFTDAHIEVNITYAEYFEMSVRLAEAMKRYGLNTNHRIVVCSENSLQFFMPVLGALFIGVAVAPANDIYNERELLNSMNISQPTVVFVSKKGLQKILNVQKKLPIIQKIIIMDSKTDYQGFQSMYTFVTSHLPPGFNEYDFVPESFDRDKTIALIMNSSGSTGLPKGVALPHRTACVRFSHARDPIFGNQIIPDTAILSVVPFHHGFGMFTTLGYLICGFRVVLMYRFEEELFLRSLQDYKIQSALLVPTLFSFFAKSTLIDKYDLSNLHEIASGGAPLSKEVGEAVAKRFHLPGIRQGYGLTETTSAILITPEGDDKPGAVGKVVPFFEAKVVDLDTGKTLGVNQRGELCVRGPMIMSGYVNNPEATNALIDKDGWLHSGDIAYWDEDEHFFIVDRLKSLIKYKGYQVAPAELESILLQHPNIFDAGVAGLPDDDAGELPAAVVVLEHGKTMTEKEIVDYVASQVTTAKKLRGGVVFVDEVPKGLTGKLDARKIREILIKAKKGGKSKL
A549 tox-2: A549 cytotoxicity, Nrf2 inhibitor counterscreen; hit rate 2% among 1,400; shares compounds with Nrf2 inh; A549 ARE-Fluc cells, cytotoxicity counterscreen; Potency, µM (titrated, usually from 46.1 µM), most hits filed as inhibitors;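 note: cells exposed to compounds for 18 to 24 hours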
ARE-Fluc inh: confirmation of Nrf2 inhibitors in A549 ARE reporter cells; shares compounds with Nrf2 inh; A549 ARE-firefly luciferase reporter, luminescence; Potency, µM (doses to about 46.1 µM), actives largely listed as inhibitors; hit rate 74% among 1,400; AID 720524; note: nearly all actives have a fitted effect of over 65% in size
Each line names hits and unclear results; the compound was inactive in the other large screens (follow-up assays come after a bar, where shown). This is a sample that favours compounds with a hit; in the whole collection about 2.6% have one here. Unless noted, calls come from the whole dose curve; as a rule, active = well fitted curve in the direction sought with a large enough effect; inconclusive = small, poorly fitted or top-dose-only effect, or another doubt; inactive = no such curve, though single readings can be large; an effect the other way counts as inactive or inconclusive.

COc1ccc(Cn2c(=O)[nH]c3cc(C(=O)NCc4ccc5c(c4)OCO5)ccc3c2=O)cc1	Nrf2 inh inconclusive (no result: AT treatment)
CCC1=NN(C(=O)C(=O)Nc2ccccc2OC)C(O)(C(F)(F)F)C1 (stereo not given)	none
NC(N)=NCCC[C@H](NC(=O)CNC(=O)c1ccccc1)C(=O)Nc1cc(C(F)(F)F)ccc1Cl	none (no result: AT treatment, TCR activator, CCT chaperon mod, Nrf2 ARE act)
Cc1ccccc1C(=O)Nc1nc2nc(-c3ccccc3)cc(=O)n2[nH]1	none (no result: AT treatment, TCR activator, CCT chaperon mod)
O=C(CCCc1nc(-c2ccc(Cl)cc2)no1)NC1CCCC1	Nrf2 inh 4.11µM | FLuc enzyme inh inactive | A549 tox-2 inactive | ARE-Fluc inh 5.17µM
Cc1cc(N2CCC(C(=O)Nc3ccc(F)cc3)CC2)nc(-c2ccccc2)n1	Nrf2 inh inconclusive
Cc1cccc(C)c1NC(=O)CN(C)C(=O)c1cccc(S(=O)(=O)N2CCN(c3ccc(F)cc3)CC2)c1	Nrf2 inh 5.17µM, A549 tox-1 inconclusive | FLuc enzyme inh inactive | A549 tox-2 inactive | ARE-Fluc inh 9.2µM
N#Cc1cccc(NC(=O)CNc2cccc(S(=O)(=O)N3CCCC3)c2)c1	Nrf2 inh 7.31µM, A549 tox-1 inconclusive | FLuc enzyme inh inactive | A549 tox-2 inactive | ARE-Fluc inh inconclusive
CC(=O)c1ccc(N2CCN(S(=O)(=O)c3ccc4c(c3)CC(C)N4C(C)=O)CC2)cc1 (stereo not given)	Nrf2 inh 5.8µM | FLuc enzyme inh 2.69µM | A549 tox-2 inactive | ARE-Fluc inh inactive
COc1cc(OC)c(/C=C/c2ccc3ccccc3n2)c(OC)c1	none (no result: Nrf2 inh, AT treatment, TCR activator, A549 tox-1, CCT chaperon mod, Nrf2 ARE act) | FLuc enzyme inh inactive | A549 tox-2 inconclusive | ARE-Fluc inh 6.51µM
Cc1ccc(C(C)C)c(OCC(=O)N2CCC(c3nc4ccccc4o3)CC2)c1	Nrf2 inh inconclusive (no result: AT treatment, TCR activator, CCT chaperon mod)
O=[N+]([O-])c1cc(Br)c(Nc2ccccc2)c([N+](=O)[O-])c1	Nrf2 inh inconclusive
CCOC(=O)c1c(Nc2ccc(Cl)cc2)sc(/C=C2\C=Nc3ccccc32)c1O	Nrf2 inh 1.46µM (no result: TCR activator) | FLuc enzyme inh inactive | A549 tox-2 inconclusive | ARE-Fluc inh 4.11µM
Cc1cc2sc3ccc(C#CC4(O)CCCCC4)cc3c(=O)c2cc1C	Nrf2 inh 0.206µM (no result: AT treatment) | FLuc enzyme inh 0.0849µM | A549 tox-2 inactive | ARE-Fluc inh 9.2µM
Cn1nnnc1Sc1ncnc2scc(-c3cnc(N)nc3)c12	Nrf2 inh inconclusive (no result: AT treatment, TCR activator, CCT chaperon mod, Nrf2 ARE act)
COc1ccc(Cn2cccc(NC(=O)Nc3ccc(F)cc3)c2=O)cc1	Nrf2 inh inconclusive
CN(C)c1ccc(-c2n(C)c3ccccc3[n+]2C)cc1	Nrf2 inh 0.291µM | FLuc enzyme inh inactive | A549 tox-2 inactive | ARE-Fluc inh inconclusive
COc1cc(OC)c(/C=C/c2ccccn2)c(OC)c1	none (no result: Nrf2 inh, AT treatment, TCR activator, A549 tox-1, CCT chaperon mod, Nrf2 ARE act) | FLuc enzyme inh inactive | A549 tox-2 inactive | ARE-Fluc inh 6.51µM
Cn1c(-c2ccc(S(=O)(=O)N3CCCC3)cc2)csc1=Nc1ccc(Cl)c(Cl)c1	Nrf2 inh 3.26µM (no result: AT treatment, TCR activator, CCT chaperon mod) | FLuc enzyme inh inconclusive | A549 tox-2 inactive | ARE-Fluc inh 6.51µM
O=S(=O)(c1ccc(-c2csc(=Nc3ccc(OC(F)(F)Cl)cc3)n2CCCO)cc1)N1CCCC1	Nrf2 inh 6.51µM, A549 tox-1 inconclusive (no result: AT treatment, TCR activator, CCT chaperon mod) | FLuc enzyme inh inactive | A549 tox-2 inconclusive | ARE-Fluc inh 7.31µM
CC(C)[N+](C)(CCOC(=O)C1c2ccccc2Oc2ccccc21)C(C)C	Nrf2 inh 5.17µM | FLuc enzyme inh inactive | A549 tox-2 inactive | ARE-Fluc inh 4.61µM
Cc1ccccc1Nc1nnc(SCC(=O)c2c(N)n(C)c(=O)n(C)c2=O)s1	none (no result: TCR activator)
Cc1cccc(N2CCN(C(=O)CCNS(=O)(=O)c3ccc4c(c3)CCC(=O)N4)CC2)c1C	Nrf2 inh 5.8µM (no result: A549 tox-1) | FLuc enzyme inh inactive | A549 tox-2 inactive | ARE-Fluc inh inconclusive
COc1ccc(CNc2cc(C)nc3ncnn23)c(OC)c1	Nrf2 inh 1.64µM (no result: AT treatment) | FLuc enzyme inh inactive | A549 tox-2 inactive | ARE-Fluc inh inconclusive
NC(=O)C(OC(=O)CNC(=O)C1CCCCC1)c1ccccc1 (stereo not given)	none (no result: AT treatment, TCR activator, CCT chaperon mod, Nrf2 ARE act)
CC(=O)c1c(C)[nH]c(C(=O)OCCCCN2C(=O)c3ccccc3C2=O)c1C	Nrf2 inh 5.8µM (not shown: TCR activator) | FLuc enzyme inh inactive | A549 tox-2 inactive
COc1ccc(Cl)cc1NC(=O)c1cc2c(=O)n3ccccc3nc2s1	Nrf2 inh 1.64µM (no result: AT treatment, TCR activator, CCT chaperon mod) | FLuc enzyme inh inactive | A549 tox-2 inconclusive | ARE-Fluc inh 23.1µM
C1=C/C(=C2/C=Cc3ccccc32)c2ccccc2N1	none (no result: Nrf2 inh, AT treatment, TCR activator, A549 tox-1, CCT chaperon mod, Nrf2 ARE act) | FLuc enzyme inh inactive | A549 tox-2 inconclusive | ARE-Fluc inh 6.51µM
C=CCOc1ccc(CN(C)C(=O)C2CCCO2)cc1 (stereo not given)	none
COc1cc(NS(=O)(=O)c2ccc(-c3cc(C)no3)cc2)cc(OC)c1	Nrf2 inh 6.51µM (no result: AT treatment, TCR activator, CCT chaperon mod) | FLuc enzyme inh inactive | A549 tox-2 inactive | ARE-Fluc inh 16.4µM
COc1ccc([C@@]23Oc4cc(OC)cc(OC)c4[C@]2(O)[C@H](O)[C@H](C(=O)N(C)C)[C@H]3c2ccccc2)cc1	Nrf2 inh 0.0206µM, A549 tox-1 inconclusive (no result: AT treatment) | FLuc enzyme inh inactive | A549 tox-2 inconclusive | ARE-Fluc inh 0.0146µM
COc1cc(C2Nc3ccccc3C(=O)N2Cc2ccco2)ccc1O (stereo not given)	none (no result: AT treatment, TCR activator, CCT chaperon mod, Nrf2 ARE act)
OCC[C@@H]1C[C@H](O)[C@@H](O)[C@@]2(CCCc3ccccc3O2)O1	none
